Assay outcomes: PubChem, National Center for Advancing Translational Sciences (NCATS)
gsp antag – antagonists of gsp mutant (McCune-Albright syndrome) | gsp-mutant cells, cAMP HTRF, 30 min | actives 0.4% (n = 340,000) | AID 624288 | Potency, µM (highest dose often 76.9 µM), for the others: top-dose activity change, negative = inhibition, hits mostly inhibitors; calls by dose curve; cell line not stated here;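 further: intracellular cAMP measured with PDE inhibitor Ro 20-1724 present during compound exposure; potency means the concentration at half of the fitted maximal effect; on the % scale 0 is the no-effect control and ±100 the full control effect; nearly all actives have a fitted effect of over 65% in size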
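Cells, 2000/well, grown 16–24 h in DMEM 10% FBS with 0.5 mg/ml G418, then compounds plus […] (300 uM addition stock), 30 min at 37C. cAMP read by HTRF (cAMP-d2 and anti-cAMP antibody-K in lysis buffer) after 30 min RT.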
Giardia killer – kills Giardia lamblia. AID 540267. Giardia lamblia trophozoite viability. actives 0.15% (n = 340,000). activity change, % at 7.66 µM, hits read low; in the data active means activity change below about -80%; inconclusive means between about -30% and that limit;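 further: parasites exposed to compound for two days anaerobically before the ATP read; on the % scale 0 is the no-effect control and ±100 the full control effect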
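Media and compound were dispensed first, then trophozoites at 100 cells/well; plates sat 48 hrs at 37 deg C without oxygen before ATP luminescence reagent was added and read after 15-30 min at room temperature.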
FBPA coupling cs – counter-screen for Giardia aldolase inhibitors: coupling enzyme system | activity change, negative = inhibition, % at 58.2 µM, hits read low | coupling enzyme system counterscreen, AmpLite Red fluorescence | actives 0.67% (n = 290,000) | AID 2472; in the data active means activity change below about -30%; further: on the % scale 0 is the no-effect control and ±100 the full control effect
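Compounds tested against the coupling enzymes alone at 57.5 uM final; readout was AmpLite Red fluorescence (525/598 nm) after 20 min at RT.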
RXFP1 agonist – activates the human relaxin receptor RXFP1; actives 0.3% (n = 370,000); Potency, µM (top dose mostly 57.5 µM), for the others: at the highest dose activation, usual class: activators; Q9HBX9; AID 2676; HEK293T-RXFP1 cAMP TR-FRET, 30 min; response scale: percent of porcine relaxin response, buffer zero; active means well fitted activation curve with a large enough effect; inconclusive means small, poorly fitted or top-dose-only effect; further: potency means the concentration at half of the fitted maximal effect; on the % scale 0 is the no-effect control and ±100 the full control effect; nearly all actives have a fitted effect of over 60% in size
Target sequence (Q9HBX9 whole entry, looked up): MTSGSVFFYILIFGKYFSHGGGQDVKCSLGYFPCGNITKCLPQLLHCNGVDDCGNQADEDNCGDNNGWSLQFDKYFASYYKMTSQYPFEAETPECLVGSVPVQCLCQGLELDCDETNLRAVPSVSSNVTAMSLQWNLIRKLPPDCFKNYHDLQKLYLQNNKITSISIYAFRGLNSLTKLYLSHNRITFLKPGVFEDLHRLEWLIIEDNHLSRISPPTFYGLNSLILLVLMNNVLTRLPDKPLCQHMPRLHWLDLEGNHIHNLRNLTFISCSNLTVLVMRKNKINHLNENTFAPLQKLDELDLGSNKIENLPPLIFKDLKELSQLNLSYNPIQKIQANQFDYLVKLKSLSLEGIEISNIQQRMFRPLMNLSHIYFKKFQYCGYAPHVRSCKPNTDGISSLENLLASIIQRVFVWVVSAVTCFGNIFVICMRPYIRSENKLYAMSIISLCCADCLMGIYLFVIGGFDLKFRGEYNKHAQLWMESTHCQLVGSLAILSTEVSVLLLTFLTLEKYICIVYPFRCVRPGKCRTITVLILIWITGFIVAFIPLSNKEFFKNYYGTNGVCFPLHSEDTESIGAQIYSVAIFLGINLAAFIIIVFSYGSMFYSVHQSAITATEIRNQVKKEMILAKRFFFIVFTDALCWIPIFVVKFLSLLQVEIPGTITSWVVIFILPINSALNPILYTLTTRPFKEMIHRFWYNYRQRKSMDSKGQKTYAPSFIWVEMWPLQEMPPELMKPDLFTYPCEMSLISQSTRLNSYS
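HEK293 cells stably expressing RXFP1, treated 30 min at 37C with compounds plus PDE4 inhibitor Ro 20174; cAMP measured by HTRF TR-FRET. Normalized to buffer and 29 nM porcine relaxin; EC50 by Hill fit.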
gsp ag – activates gsp, the McCune-Albright syndrome mutation; gsp mutant cells, cAMP HTRF, 30 min; actives 0.13% (n = 340,000); AID 624287; Potency, µM (top dose mostly 76.9 µM), for the others: top-dose activation (cAMP increase), usual class: activators; active means well fitted activation curve with a large enough effect; inconclusive means small, poorly fitted or top-dose-only effect, or another doubt; inactive means no such curve, though single readings can be large or run the other way; cell line not stated here;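 further: phosphodiesterase inhibitor Ro 20-1724 added with compounds to block cAMP breakdown; potency means the concentration at half of the fitted maximal effect; nearly all actives have a fitted effect of over 60% in size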
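Cells stably selected in G418 were plated at 2000/well, grown 16-24 hr, then given compounds in DMSO with the PDE inhibitor […] (300 uM solution added) for 30 min at 37C; cAMP was read by HTRF.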
RXFP1 antagonist – antagonists of human relaxin receptor RXFP1. HEK293-RXFP1, relaxin-stimulated cAMP HTRF, 30 min; stronger effect = lower value. activity change, negative = inhibition, % at 57.5 µM. actives 0.59% (n = 350,000);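 active means activity change of -60% or lower, but not beyond a set lower limit; inconclusive means change between -60% and -40%, or beyond the set limit; inactive means change above -40%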; further: on the % scale 0 is the no-effect control and ±100 the full control effect
* hit, by the source's call; ! = not confirmed by another sample; [ ] = another dose, or the depositor's remark. This is a sample that favours compounds with a hit; in the whole collection about 1.6% have one here.

Screening CCC(C)Nc1ccc(NC(C)CC)cc1 (stereo not given) returned gsp antag -10.6%, Giardia killer -101.3*! and RXFP1 agonist -3.2%.
O=C(Cn1c(=O)n(-c2ccc(Cl)cc2)c(=O)c2c3c(sc21)CCCCC3)Nc1cccc(Cl)c1 was read as RXFP1 agonist 4.8%.
`CCN(CC)Cc1cc(O)c(CN(CC)CC)cc1O` gave gsp antag 6.0%, Giardia killer -23.6, FBPA coupling cs -33.3*, RXFP1 agonist 0.0%, gsp ag -27.9% and RXFP1 antagonist 0.4.
`Cc1cccc(N=C2NC(=O)/C(=C\c3cccs3)S2)c1` gave gsp antag -17.1%, Giardia killer -1.4, FBPA coupling cs -3.7, RXFP1 agonist 0.4%, gsp ag inconclusive and RXFP1 antagonist -28.1.
`Cc1coc2c1C(=O)C(=O)c1c-2ccc2c(C)cccc12` gave gsp antag -5.3%, Giardia killer -7.5, FBPA coupling cs -55.0*, RXFP1 agonist -0.6% and gsp ag 27.5%.
CCN(CC)S(=O)(=O)c1cccc(C(=O)N/N=C/c2cccc(O)c2O)c1 was read as gsp antag 0.3%, Giardia killer -14.0, FBPA coupling cs -52.4*, RXFP1 agonist -1.4%, gsp ag 11.5% and RXFP1 antagonist 14.5.
COCCCn1c(=O)/c(=C\c2cccc(OC)c2OC)s/c1=C(/C#N)C(=O)Nc1ccc(C(=O)O)cc1 was read as gsp antag 14.1µM*, Giardia killer -11.2, FBPA coupling cs 4.5, RXFP1 agonist 3.8%, gsp ag 0.0% and RXFP1 antagonist 14.8.
For Cc1nnc(NC(=O)c2nc(S(=O)(=O)Cc3ccccc3)ncc2Cl)s1 the results were gsp antag inconclusive, Giardia killer -18.2, RXFP1 agonist 2.1%, gsp ag -7.9%[15.4 µM] and RXFP1 antagonist -6.2.
For O=C(CN1C(=O)/C(=C/c2ccc(F)cc2)SC1=S)NC1CCS(=O)(=O)C1 (stereo not given) the results were gsp antag -3.6%, Giardia killer -1.8, FBPA coupling cs -5.2, RXFP1 agonist -2.6%, gsp ag inconclusive and RXFP1 antagonist -67.3*.
For Cc1ccc(NC2=C(NC(=O)c3ccccc3)C(=O)c3ccccc3C2=O)cc1Cl the results were gsp antag -40.0%, Giardia killer 4.7, FBPA coupling cs -47.6*, RXFP1 agonist -2.6% and gsp ag -5.2%.
Cc1ccc([N+](=O)[O-])cc1N=Nc1c(-c2ccc([N+](=O)[O-])cc2)[nH]n(C(N)=S)c1=O was read as gsp antag 12.6µM*, Giardia killer 6.4, FBPA coupling cs -0.9, RXFP1 agonist 0.0%, gsp ag -2.2% and RXFP1 antagonist -6.0.
`CCC(=O)NC1=C(NC(C)c2ccccc2)C(=O)c2ccccc2C1=O` (stereo not given) gave gsp antag -25.6%, Giardia killer -4.6, FBPA coupling cs -46.2*, RXFP1 agonist -1.3%, gsp ag -13.2% and RXFP1 antagonist 6.6.
CC(=Nc1cc(C(=O)c2ccccc2)ccc1N)C1=C(O)CC(C)(C)CC1=O was read as gsp antag 1.2%, Giardia killer -0.6, FBPA coupling cs -20.3, RXFP1 agonist 0.7%, gsp ag 6.3%[15.4 µM] and RXFP1 antagonist 1.0.
`COc1cc(OC)cc(-c2nnc3n2N=C(c2cc(OC)ccc2OC)CS3)c1` gave FBPA coupling cs -0.9.
CCn1nc(-c2ccc(C)cc2)nc2c(=O)n(C)c(=O)nc1-2 was read as Giardia killer -102.2*.
Screening Cc1ccc(Cl)cc1Nc1nn2c(=O)c3ccc(C(=O)NCc4ccc(F)cc4)cc3nc2s1 returned RXFP1 agonist 1.2% and RXFP1 antagonist -13.8.
For COc1cccc(C2/C(=C(\O)c3ccc4c(c3)OCCO4)C(=O)C(=O)N2c2nnc(C)s2)c1 (stereo not given) the results were gsp antag -9.7%, Giardia killer 26.4, RXFP1 agonist inconclusive, gsp ag 8.91µM* and RXFP1 antagonist 0.9.
CC(=O)c1c(C)[nH]c(C(=O)COC(=O)CNS(=O)(=O)c2ccccc2)c1C was read as gsp antag -20.7%, Giardia killer 1.9, FBPA coupling cs 1.4, RXFP1 agonist 1.0%, gsp ag -7.3% and RXFP1 antagonist -12.7.
